Experimental data: the supplement of paper PMC11417369
The full ranking holds about 25,000 sequences; the median of “ln(normalized median fluorescence intensity)” is about 9.7, and the highest 2% start at about 11. For the sample, the highest values were picked, then their nearest neighbours and some sequences at random.

System: PfAP2-HC AP2 domain (GST-tagged)
Assay: gcPBM binding intensity (ln(normalized median fluorescence intensity)); higher = stronger DNA binding
Method in brief: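 GST-fused DNA-binding domains of P. falciparum, expressed in E. coli, were applied at about 25 μg on average for 1 h to an Agilent 4 × 180k array of primer-extended double-stranded 36-bp intergenic genomic probes and negative controls. Binding intensity is the highest Masliner-normalised natural-log median intensity across replicate spots of either probe orientation, measured with Alexa488 anti-GST antibody and a 488 nm scan.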

| Sequence | gcPBM binding intensity (ln) |
| --- | --- |
| AAGAAAAAAAAAATTACACACTGCGGACATACACAA [CACACA_site4838] | 9.98 |
| TATCCATATTTGTTCACACACACACCCATTTATATA [CACACA_site3571] | 11 |
| AAGAAATATTTATACACACACACAAACATATATATA [CACACA_site1912] | 10.5 |
| CACCCACTAATAAACACACACATATATATATATATA [CACACA_site389] | 10.4 |
| TTTTCTAAAGTAAGTTAAGATATGCAAAAAAAAGAA [GTGCAC_negctrl_site242] | 9.62 |
| AAAAAAGTTGTATTTGCACACATAAAAAAAAGATAT [CACACA_site3839] | 9.93 |
| TTTTAATTAGTACAAACACACATATACACCCAAAAA [CACACA_site5422] | 10 |
| ATATATTGATATATGTGTACATAGCTTATTTCATTT [XGTACX_site1800] | 9.74 |
| GCATACATCAAGCACACACACACACGCACACGCACA [CACACA_site6311] | 11.3 |
| ACAAGAATACACCACGCACACACACTAGAGAAAAAA [CACACA_site9276] | 11.6 |
| TAAAGAAAAAGAGAATGTACATGAGAAAAGTATACT [XGTACX_site7472] | 9.79 |
| ACATAAATTTAATACACACACAAAGAAAAAAAAAAA [CACACA_site4088] | 10.9 |
| TTTAAATCGTTAAAAACACACAAAAAAAATCAATTA [CACACA_site2519] | 9.59 |
| CATACAGATGGACACACACACACACCCACAGACAAA [CACACA_site4431] | 10.5 |
| AATTTTTTTTTTTTTTTTTTTTATATATGTGTGTGT [XGTACX_negctrl_site129] | 11 |
| AGAAGGTAAAAACACACACACACATACAAAAAAAAA [CACACA_site3767] | 10.7 |
| AAAATAATGTATATAGTGCAAATGAAAACGAAAAAA [GTGCAC_site9455] | 10.1 |
| ACAATATGCAAAAAGTGTACACATTCATTTATATAA [XGTACX_site1061] | 10.1 |
| AAAAAAAAAAAACACACACACAAAATAAACAAACAA [CACACA_site2721] | 10.5 |

| Sequence | gcPBM binding intensity (ln) |
| --- | --- |
| AAACAACATGGACACGCACACACAAAAAAAGCATGC [CACACA_site73] | 10.7 |
| AACATTCTATGTTGCACACAAAGAGAAAAATTTATT [CACACA_site3995] | 9.78 |
| GAAAGAATAAAATTTACACACATATATAAATACATA [CACACA_site5273] | 9.87 |
| CCAACAAAAATAAGCACACACAAATATACATACATA [CACACA_site3606] | 11.1 |
| AAAAAACAAAAACACACGCACACAAAAAAAAAAAAA [CACACA_site802] | 10.2 |
| AAAAAAAAAAAAAAAACACACATATAGATTTATATA [CACACA_site7196] | 9.88 |
| AATAAGCAGAAACACACACACAAAAAAAAAAAAAAA [CACACA_site719] | 10.1 |
| ATATAAATATTCCACACACACACAAAAAAAAAAAAA [CACACA_site7678] | 11 |
| TAATAAATAAGACACACACACATATATATATATTAT [CACACA_site1389] | 10.3 |
| ACATTATGCCATAAATGTACACATACATATACACAG [XGTACX_site1330] | 9.66 |
| AAAATAAAATAAAACACAAAAAAATAAAACAAAATA [CACACA_negctrl_site16] | 9.78 |
| AAAACAAACGGACACACACACATATATATATATATA [CACACA_site5924] | 10.5 |
| AAAAATGAATTATTTTGTACATATATATATATATAT [XGTACX_site3410] | 9.74 |
| AGAGCATAATAAAACACACACATACATACATATATA [CACACA_site935] | 10.3 |
| TATATATATAGACACACACACACATATATATATATA [CACACA_site9366] | 10.7 |
| AAAATACACGCATACACACACACACCCACCCATATA [CACACA_site639] | 11.5 |
| ATGTACTATGATAATGCATGCAATAATACATTTTTA [TGCATGCA_site318] | 9.6 |
| TTTTACATATATATATGTACGAAAATGAAAAGGTCA [XGTACX_site5576] | 9.59 |
| ATTATGCACGGACACACACACACACCCCTAAAAAAT [CACACA_site5426] | 11.4 |

| Sequence | gcPBM binding intensity (ln) |
| --- | --- |
| TATATAAAGAAACACACACACACCTTATAATTATTA [CACACA_site4062] | 11.2 |
| ATATATTTATATATATGTACATATTATGTTAAGAAA [XGTACX_site1111] | 9.69 |
| TATATACACGCACATACACACAAATAAAAAAACACC [CACACA_site7578] | 10.2 |
| AATAAATTTAGACACACACACACATATAAATAAATA [CACACA_site6531] | 11.1 |
| ATAATGTAAAATAAATGTACGCAATATATAAAAAAT [XGTACX_site5747] | 10.1 |
| TTAAGTCCGTTAACAGTGCATTTTTTCTTTTATGTA [GTGCAC_site9867] | 9.58 |
| ATTTATTATATATAGTGTACGTTCTTAATTATAATT [XGTACX_site7480] | 9.69 |
| GCTTGGATATATTAATGTACTTATATATTATGTTGT [XGTACX_site3768] | 9.82 |
| TATATGTTAATTTTTTTTTTTTTTTTTTTTTTTATA [CACACA_negctrl_site62] | 9.26 |
| AGCACGCACAGACACACACACATATTTATATTTATA [CACACA_site6291] | 10.3 |
| ATAGTATACAGACACACACACACACGGATATAAATA [CACACA_site6914] | 10.6 |
| TATACTCAGAAACACACACACACACCCAAAAAAAAA [CACACA_site4434] | 11.1 |
| AAGCATTTTTTTTAAAGCCTGTTCATCATCCTTACC [CACACA_negctrl_site129] | 9.44 |
| AAAAAACACCCATACACACACACACCGATATATATA [CACACA_site5808] | 11 |
| CACACTTTATAATGTTGTACGATACATTATACCAAA [XGTACX_site941] | 9.67 |
| AAAAAAAAAAAAAACACACACATACAGACAAAAATG [CACACA_site83] | 11.5 |
| TATGGAATAAATTTATCCATACATCTTATAACATAT [XGTACX_negctrl_site500] | 9.63 |
| TATAAATATACAAACACACATACAAACATATATATA [CACACA_site1120] | 10.2 |
